Assay [1] is described as follows: compounds altering circadian rhythm period length – cell-based, LOPAC library, luminescence reporter (AID 2774; call rule not given here;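 further: values are relative to mean of DMSO wells on each plate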). The conditions noted are these: circadian reporter cells, at 7 µM, actives lie on both sides.
Assay [2] relates to Hepatitis C virus NS3 helicase. Description: blockers of NS3h binding to ssDNA – biochemical, fluorescence polarization, LOPAC1280 library, primary screen (AID 687035; in the data active means inhibition above about 37%). Particulars: Purified HCV NS3 helicase, Cy5-dT15 ssDNA binding fluorescence polarization; stronger effect = higher value; concentration not given here. Background: Fluorescence polarisation rises when a labelled molecule tumbles more slowly, as on binding a larger partner.

Assay [3] can be described thus: compounds altering Cy5-DNA-NS3h complex signal – biochemical, LOPAC1280, artefact control for HCV NS3 helicase inhibitor project (AID 687037; call rule not given here). The conditions noted are these: Cy5-DNA-NS3h complex fluorescence interference counterscreen.
Assay [4] is described as follows: chitosan synthesis blockers in C. neoformans – flow cytometry, Cibacron Brilliant Red staining (AID 1347148; call rule not given here;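 further: compound exposure lasted three days at 37 degrees C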). Particulars: Cryptococcus neoformans chitosan, stronger effect = lower value; at 10 µM unless noted. (In general: A flow cytometer gives signals particle by particle.)
A short description of assay [5]: blockers of cellular phospholipid synthesis – cell-based, LOPAC library, screen 4, primary screen (AID 1347384; call rule not given here). The conditions noted are these: animal cells, phospholipid biosynthesis inhibition screen; at 10 µM.
A short description of assay [6]: galactose survival enhancers in mitochondrial complex I cybrids – cell-based, galactose medium, ATP luminescence, primary screen (AID 1645843;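 active means z-score of at least 1.8 in each of two replicates, scored against plate mean and spread of sample wells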;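 further: positive z means more ATP and so rescue of galactose-driven cybrid death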). Particulars: complex I mutant cybrid cells, 72 h, stronger effect = higher value.
A short description of assay [7]: growth inhibition, single agents and combos, LFS_MB_1R, cell-based, cisplatin or BGB combos, synergistic combos for chromothripsis tumors (AID 1671452).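 Further: cells exposed for 96 hours before readout.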 Particulars: LFS_MB_1R medulloblastoma cells, stronger effect = higher value.
A short description of assay [8]: growth inhibition, single agents and combos, CRL2098, cell-based, BGB or cisplatin IC20 combos, synergistic combos for chromothripsis tumors (AID 1671454).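 Further: cells exposed for 96 h before readout; 0% = vehicle DMSO and 100% = killing by high DMSO.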 The conditions noted are these: CRL2098 osteosarcoma cells, drug combinations, stronger effect = higher value.
Assay [9] can be described thus: growth inhibition, single agents and combos, HD-MB03, cell-based, BGB or cisplatin IC20 combos, synergistic combos for chromothripsis tumors (AID 1671455; in the data active means inhibition above about 83%;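 further: 0% = vehicle DMSO and 100% = high DMSO as cytotoxic control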). Particulars: HD-MB03 medulloblastoma cells, stronger effect = higher value.
Assay [10] in a line: growth inhibition, single agents and combos, UWB1.289, cell-based, BGB or cisplatin combos, synergistic combos for chromothripsis tumors (AID 1671456).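 Further: cells exposed to compound for four days; 0% = vehicle DMSO and 100% = killing by high DMSO.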 The conditions noted are these: UWB1.289 ovarian carcinoma cells, stronger effect = higher value.
The nature of assay [11]: growth inhibition, single agents and combos, LFS_MB_2R, cell-based, cisplatin combos, synergistic combos for chromothripsis tumors (AID 1671457).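 Further: cells exposed to compound for four days before readout.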 Particulars: LFS_MB_2R medulloblastoma cells, stronger effect = higher value.
Assay [12] in a line: UWB1.289_BRCA1 ovarian cancer growth, cell-based, BGB or cisplatin combinations (AID 1671459). The conditions noted are these: UWB1.289 BRCA1 ovarian carcinoma, drug combinations, stronger effect = higher value.
Assay [13] can be described thus: drug combination toxicity in non-malignant astrocytes – cell-based, BGB or cisplatin IC20 combos, cytotoxicity control for chromothriptic childhood tumor combination screen (AID 1671460).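 Further: cells exposed to compounds for 96 hours before viability readout; 0% = vehicle and 100% = killing control.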 Particulars: Human astrocytes, viability inhibition, drug combinations, at 0.5 µM, stronger effect = higher value.
The nature of assay [14]: P. berghei load reduction in hepatocytes – cell-based, HepG2, luciferase luminescence, HepG2 viability, primary screen (AID 624349; in the data active means parasite load remaining mostly below about 12%, no sharp cut-off; inactive means mostly above about 10%;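 further: 100% = mean of DMSO negative control wells on the same plate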). Particulars: P. berghei liver stage in HepG2, luciferase luminescence, concentration not given here; parasite load remaining: stronger effect = lower value; viability: measured here: HepG2 viability without parasites.
Assay [15] can be described thus: liver-stage malaria parasite load reduction – cell-based, known kinase inhibitor set, luminescence, hepatoma host viability (AID 624392; call rule not given here;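 further: infected cells incubated roughly two days before readout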). The conditions noted are these: Plasmodium liver stage in hepatoma cells, luciferase luminescence, concentration not given here; liver cell % of control: measured here: host liver cell viability; parasite % of control: stronger effect = lower value.

Assay [16] has as its target NAD(+) hydrolase SARM1 (Homo sapiens) (UniProt Q6SZW1). Put plainly: blocking NAD cleavage by SARM1 SAM-TIR – cell lysate, NAD-Glo luminescence (AID 1508614;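 active means compound whose remaining NAD level is above about 45 nM, limit read from the data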). The conditions noted are these: SAM-TIR HEK293T lysate NADase, at 1 µM, stronger effect = higher value.
Assay [17] concerns the target Mitogen-activated protein kinase 7 (Homo sapiens) (UniProt Q13164). Description: Gal4-ERK5 driven luciferase induction – cell-based, HTS, primary screen (AID 1508626;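 active means luciferase signal above three times the same-plate solvent-only control wells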;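 further: luciferase driven by Gal4-ERK5 fusion binding five Gal4 sites before minimal TATA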). Particulars: HeLa Gal4-ERK5 transactivation, 18 h, at 5 µM, stronger effect = higher value.
Assay [18] can be described thus: compounds altering viability of human ES cells (AID 493140; call rule not given here;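 further: cells exposed to compounds for four days before counting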). Particulars: human embryonic stem cell survival screen; stronger effect = higher value.
[19] abbreviates: measured here: combination with BGB IC40, at 0.05 µM.
[20] abbreviates: measured here: combination with cisplatin, at 0.5 µM.
[21] abbreviates: measured here: combination with cisplatin, at 5 µM.
[22] abbreviates: measured here: combination with BGB at IC20, at 0.5 µM.
[23] abbreviates: measured here: combination with cisplatin at IC20, at 0.5 µM.
Setting [24] is: measured here: combo with BGB at IC20, at 0.5 µM.
The mark [25] stands for this setting: measured here: combo with cisplatin at IC20, at 0.5 µM.
[26] abbreviates: measured here: inhibition with BGB combination, at 0.05 µM.
[27] abbreviates: measured here: inhibition with cisplatin combination, at 0.05 µM.
The mark [28] stands for this setting: BGB combination, concentration series, at 5 µM.
Where [29] appears, read: cisplatin combination, concentration series, at 5 µM.
Where [30] appears, read: measured here: combo with BGB IC20.
The mark [31] stands for this setting: measured here: combo with cisplatin IC20.

The structures appear in SMILES notation. Several values for one entry are separate records, joined by “and”; a condition that tells them apart may be missing. Equal values may be shown once. Activity calls are given as the source filed them. Unless noted, no stated cut-off is given here; in the data, active means inhibition above about 80%; inactive means the rest.

As a reminder, the inhibition is the drop in the measured response relative to a control, in per cent. Broadly, the viability is a per cent measure of how many cells are alive, often set against a control.

Chain of NAD(+) hydrolase SARM1 (Homo sapiens) (Q6SZW1 whole entry, looked up, the tested form may be a part): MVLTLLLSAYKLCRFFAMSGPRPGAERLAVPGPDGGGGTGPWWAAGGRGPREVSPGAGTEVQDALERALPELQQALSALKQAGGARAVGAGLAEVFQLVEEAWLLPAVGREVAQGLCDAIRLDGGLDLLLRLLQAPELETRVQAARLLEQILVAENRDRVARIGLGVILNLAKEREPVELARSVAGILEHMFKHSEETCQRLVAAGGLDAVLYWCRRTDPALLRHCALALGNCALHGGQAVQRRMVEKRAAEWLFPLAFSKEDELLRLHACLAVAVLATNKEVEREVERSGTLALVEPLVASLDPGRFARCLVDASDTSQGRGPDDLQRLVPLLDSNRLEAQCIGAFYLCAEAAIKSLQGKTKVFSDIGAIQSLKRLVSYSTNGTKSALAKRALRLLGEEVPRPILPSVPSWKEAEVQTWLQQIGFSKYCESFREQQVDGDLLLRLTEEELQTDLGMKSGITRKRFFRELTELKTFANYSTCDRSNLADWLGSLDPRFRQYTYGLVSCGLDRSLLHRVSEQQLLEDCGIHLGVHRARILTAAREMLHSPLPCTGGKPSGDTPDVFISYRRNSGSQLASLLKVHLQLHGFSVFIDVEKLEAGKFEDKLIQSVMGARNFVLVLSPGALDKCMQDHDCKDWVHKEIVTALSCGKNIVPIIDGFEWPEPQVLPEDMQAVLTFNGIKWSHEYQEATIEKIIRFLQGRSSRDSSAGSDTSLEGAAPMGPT
Chain of Mitogen-activated protein kinase 7 (Homo sapiens) (Q13164 whole entry, looked up, the tested form may be a part): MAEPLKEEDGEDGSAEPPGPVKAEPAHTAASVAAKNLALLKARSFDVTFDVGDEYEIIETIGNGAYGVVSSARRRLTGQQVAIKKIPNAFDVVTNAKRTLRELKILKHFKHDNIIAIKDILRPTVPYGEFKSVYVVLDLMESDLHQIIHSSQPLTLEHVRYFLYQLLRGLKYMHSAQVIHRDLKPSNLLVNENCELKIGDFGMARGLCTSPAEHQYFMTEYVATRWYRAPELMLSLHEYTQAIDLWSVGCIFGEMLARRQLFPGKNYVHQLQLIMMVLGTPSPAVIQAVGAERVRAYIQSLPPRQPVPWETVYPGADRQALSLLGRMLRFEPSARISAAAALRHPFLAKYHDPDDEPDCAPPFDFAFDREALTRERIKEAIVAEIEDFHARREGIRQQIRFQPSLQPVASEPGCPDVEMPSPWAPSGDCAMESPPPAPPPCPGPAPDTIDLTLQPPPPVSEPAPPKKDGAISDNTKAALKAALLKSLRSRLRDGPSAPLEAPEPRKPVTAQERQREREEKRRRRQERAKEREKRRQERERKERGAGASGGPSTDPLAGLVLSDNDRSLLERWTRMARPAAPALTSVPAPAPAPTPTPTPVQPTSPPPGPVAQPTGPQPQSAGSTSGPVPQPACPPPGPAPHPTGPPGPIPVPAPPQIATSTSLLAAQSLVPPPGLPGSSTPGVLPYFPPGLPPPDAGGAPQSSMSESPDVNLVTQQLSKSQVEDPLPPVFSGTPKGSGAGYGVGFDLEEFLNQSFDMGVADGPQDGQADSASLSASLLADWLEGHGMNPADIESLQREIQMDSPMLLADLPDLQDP

Take `OCc1ccc(-c2nn(Cc3ccccc3)c3ccccc23)o1`: the period change in assay [1] is -0.37 h (inactive). The inhibition in assay [2] is 0% (inactive). Besides, the fluorescence ratio (interference) in assay [3] is 1 (inactive). Moreover, the fold fluorescence in assay [4] was 11.2 [at 164.3 µM] (inactive). Besides, in [5], the molecule was classed as inactive. For the same molecule, in assay [6], the z-score is -0.46 (inactive).
For `COc1cc2ncnc(-n3nc(-c4ccccn4)nc3N)c2cc1OC`, the inhibition was -45.7% (inactive) in assay [7] (at 0.5 µM); -46.2% in assay [7] (setting [19]); -87.1% in assay [7] (setting [20]); -37.2% in assay [7] (setting [21]); -78.1% (inactive) in assay [8] (at 0.5 µM); -51.1% in assay [8] (setting [22]). For the same molecule, the inhibition in assay [8] (setting [23]) is -60.2%; in [9] (at 0.5 µM), -15.7% (inactive); in assay [9] (setting [24]) it was -13.6%; in [9] (setting [25]), -21.1%; in [10] (at 0.5 µM), -16.4% (inactive); in [10] (setting [26]), -29.1%. For the same molecule, the inhibition in [10] (setting [27]) was -13.1%; in [11] (at 0.5 µM), -18.6% (inactive); in assay [11] (setting [20]) it was -13.8%; in [11] (setting [21]), 1.78%; in [12] (setting [28]), 15%; in assay [12] (at 0.5 µM), -15.7% (inactive). Further, the inhibition in assay [12] (setting [29]) was 9.66%; in assay [13], 6.38% (inactive); in [13] (setting [30]), 7.82%; in assay [13] (setting [31]), -1.55%.
`Cc1cc(C(C)Nc2ccccc2)c2nc(N3CCOCC3)cc(=O)n2c1` (configuration not stated): in [14], the parasite load remaining was 33.1% (inactive) and the viability stood at 62.4%. For the same molecule, in assay [15], the liver cell % of control was 99% and 87.4% and 105%; the parasite % of control was 84.7% (inactive) and 70.8% (inactive) and 54.4% (inactive).
As for `COCCNCCCn1c(C(=O)CF)c(-c2ccc(C)cc2)c2c(N)ncnc21`, in assay [15], the parasite % of control is 34.2% (inactive) and 108% (inactive) and 115% (inactive).
With `CCC(=O)OCC(=O)[C@@]1(OC(=O)CC)[C@@H](C)C[C@H]2[C@@H]3CCC4=CC(=O)C=C[C@]4(C)[C@@]3(F)[C@@H](O)C[C@@]21C`, the remaining NAD in [16] was 10 nM (inactive). The luciferase signal in assay [17] was 156 AU (inactive).
In the case of `CC(C)(C)OC(=O)Nc1ccc(-c2cc(C(=O)NCCCCCCC(=O)NO)no2)cc1`, the inhibition in assay [7] (at 0.5 µM) was -23.9% (inactive) and 0.63% (inactive); in assay [7] (setting [19]), -39.1% and -9.87%; in assay [7] (setting [20]), -43.1% and 4.1%; in [7] (setting [21]), 61.5% and 70.7%; in [8] (at 0.5 µM) it was -72.5% (inactive) and -77.6% (inactive); in assay [8] (setting [22]) it was -95.4% and -52.6%. Further, the inhibition in assay [8] (setting [23]) is -69.5% and -63.5%; in assay [9] (at 0.5 µM) it was 9.94% (inactive) and 21.1% (inactive); in assay [9] (setting [24]), 2.31% and 13%; in assay [9] (setting [25]) it was 19.2% and 51.1%; in assay [10] (at 0.5 µM), -1.75% (inactive) and 9.21% (inactive); in [10] (setting [26]), -25.1% and -31.2%. In addition, the inhibition in assay [10] (setting [27]) is -18.4% and -19.7%; in [11] (at 0.5 µM) it was -15% (inactive) and -8.72% (inactive); in assay [11] (setting [20]), -1.56% and 8.91%; in assay [11] (setting [21]) it was 69.3% and 57.6%; in [12] (setting [28]) it was 81.5% and 72.3%; in assay [12] (at 0.5 µM) it was -3.45% (inactive) and 2.97% (inactive). Further, the inhibition in assay [12] (setting [29]) is 90.6% and 89.6%; in assay [13], 10.3% (inactive) and 12.5% (inactive); in assay [13] (setting [30]), 8.87% and 11.7%; in [13] (setting [31]), 7.42% and 16.9%.
As for `O=c1cc(-c2ccc(O)c(O)c2)oc2cc(O)cc(O)c12`, the period change in assay [1] is 0.085 h (inactive). For the same molecule, the survival in [18] is 0.75 (inactive). Moreover, in [14], the parasite load remaining was 83% (inactive) and the viability was determined as 96.4%.
With `CN(C)c1cc(NC(=O)CNC(C)(C)C)c(O)c2c1C[C@H]1C[C@H]3[C@H](N(C)C)C(=O)C(C(N)=O)=C(O)[C@@]3(O)C(=O)C1=C2O`, in assay [16], the remaining NAD was 10 nM (inactive).
With `O=c1c2ccccc2nc2n1CCc1c-2[nH]c2ccccc12`, the period change in [1] was 0.11 h (inactive). For the same molecule, in assay [2], the inhibition was 2% (inactive). In addition, the fluorescence ratio (interference) in assay [3] is 1 (inactive). Moreover, the call in assay [5] was inactive. Further, the z-score in [6] is 1.2 (inactive).
`O=C(NOC[C@H](O)CO)c1ccc(F)c(F)c1Nc1ccc(I)cc1F`: the molecule was classed as inactive in assay [5].
Turning to `CC(C)CN(C[C@@H](O)[C@H](Cc1ccccc1)NC(=O)O[C@H]1CCOC1)S(=O)(=O)c1ccc(N)cc1`, in assay [14], the parasite load remaining was 15.6% (inactive) and the viability stood at 75.5%. In addition, the z-score in assay [6] was 0.4 (inactive).
With `O=C1C(CCC(O)c2ccc(F)cc2)C(c2ccc(O)cc2)N1c1ccc(F)cc1` (configuration not stated), in [6], the z-score was -0.345 (inactive).
`CN(C)N=Nc1nc[nH]c1C(N)=O`: in assay [18], the survival is 12.2 (inactive). Further, in [14], the parasite load remaining is 83.6% (inactive) and 67% (inactive); the viability is 97.7% and 78.1%.
In the case of `CNCc1ccc(-c2[nH]c3cc(F)cc4c3c2CCNC4=O)cc1`, the inhibition in assay [7] (at 0.5 µM) was -10.6% (inactive) and -7.69% (inactive); in assay [7] (setting [19]), -6.36% and 4.87%; in [7] (setting [20]), 19.1% and -25%; in assay [7] (setting [21]), -18.5% and -25.3%; in assay [8] (at 0.5 µM) it was -36.2% (inactive) and -5.02% (inactive); in [8] (setting [22]) it was -29.2% and -1.4%. The inhibition in assay [8] (setting [23]) is -44.8% and 9.17%; in assay [9] (at 0.5 µM), -4.75% (inactive) and 7.82% (inactive); in assay [9] (setting [24]) it was -19.4% and -2.99%; in [9] (setting [25]), -1.52% and 19.2%; in [10] (at 0.5 µM), 3.38% (inactive) and 18.2% (inactive); in assay [10] (setting [26]), -7.35% and 1.55%. Moreover, the inhibition was -18.2% and 33.2% in assay [10] (setting [27]); -21.7% (inactive) and 11% (inactive) in [11] (at 0.5 µM); -36.4% and 1.09% in assay [11] (setting [20]); -18.9% and -8.07% in assay [11] (setting [21]); 7.87% and 16.2% in assay [12] (setting [28]); 2.14% (inactive) and 11.2% (inactive) in [12] (at 0.5 µM). For the same molecule, the inhibition in assay [12] (setting [29]) was 1.67% and 2.25%; in assay [13] it was 5.22% (inactive) and 8.56% (inactive); in [13] (setting [30]), -3.65% and 3.02%; in assay [13] (setting [31]), 2.06% and 7.11%.

(Values after PubChem BioAssay.)
